# This is a sample that favours compounds with a hit; in the whole collection about 9.3% have one here.
# FLuc modulator – qHTS profiling assay for firefly luciferase inhibitor/activator using purifed enzyme and Km concentrations of substrates (counterscreen for miR-21 project) | Luciferin 4-monooxygenase (Photinus pyralis), P08659 | purified FLuc, Km substrates, luminescence inhibition | Potency, µM (doses to about 57.5 µM), for inactives: top-dose activity change, negative = inhibition, actives largely listed as inhibitors | 360,000 tested, 6.9% active;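 further: plate controls were vehicle for no effect and reference inhibitor for full effect; nearly all actives have a fitted effect of over 55% in size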
# Target sequence (P08659 whole entry, looked up): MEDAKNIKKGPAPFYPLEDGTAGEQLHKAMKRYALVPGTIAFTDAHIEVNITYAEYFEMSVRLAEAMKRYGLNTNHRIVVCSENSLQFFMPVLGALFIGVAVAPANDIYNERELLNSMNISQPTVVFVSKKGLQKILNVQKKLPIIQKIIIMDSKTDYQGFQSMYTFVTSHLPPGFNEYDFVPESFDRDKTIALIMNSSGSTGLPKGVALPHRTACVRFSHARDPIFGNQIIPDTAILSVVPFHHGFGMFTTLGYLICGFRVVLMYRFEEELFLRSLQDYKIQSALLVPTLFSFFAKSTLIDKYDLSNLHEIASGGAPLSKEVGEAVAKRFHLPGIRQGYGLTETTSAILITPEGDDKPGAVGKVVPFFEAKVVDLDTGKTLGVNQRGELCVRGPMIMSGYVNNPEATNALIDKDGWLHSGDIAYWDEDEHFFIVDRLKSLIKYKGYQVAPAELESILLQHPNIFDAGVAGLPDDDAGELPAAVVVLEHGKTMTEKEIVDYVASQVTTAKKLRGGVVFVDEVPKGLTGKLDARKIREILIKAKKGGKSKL
#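 Purified P. pyralis luciferase, 10 nM final, with Km-level 10 uM D-luciferin and 10 uM ATP in 50 mM Tris acetate pH 7.5, 10 mM Mg acetate, 0.01% Tween-20, 0.05% BSA; 6-point qHTS titration about 60 µM downward; luminescence read.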
# ELG1 genotox – qHTS screen for small molecules that induce genotoxicity in human embryonic kidney (HEK293T) cells expressing luciferase-tagged ELG1; HEK293T ELG1-luciferase reporter, luminescence, 16 h; Potency, µM (titrated, usually from 46 µM), without a hit: at the top dose activity change, positive = activation, usual class: activators; 330,000 tested, 1.3% active; AID 504466, 2011; further: % of control where 0% means no effect; nearly all actives have a fitted effect of over 60% in size
#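 HEK293T cells expressing luciferase-tagged ELG1 were treated with compound or DMSO for 16 hr at 37°C. Luciferase activity was then read after 30 min with ONE-Glo at room temperature; rising signal flags genetic stress.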
# SMN2 splice up – qHTS Assay for Enhancers of SMN2 Splice Variant Expression | HEK293 SMN2-luciferase splicing reporter, luminescence, 30-36 h | Potency, µM (doses to about 46.1 µM), inactives show at the top dose activity change, positive = activation, actives largely listed as activators | 210,000 tested, 2.8% active | AID 1458, 2008; further: % of control where 0% means no effect; nearly all actives have a fitted effect of over 55% in size
#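 qHTS luciferase splicing reporter: luminescence rises when SMN2 exon 7 is included in transfected HEK293 cells. Compound exposure lasted 30-36 h at 37C, with 4.5 mM final sodium butyrate as control, followed by a ONE-Glo read.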
# ELG1 repair inh – qHTS screen for small molecules that inhibit ELG1-dependent DNA repair in human embryonic kidney (HEK293T) cells expressing luciferase-tagged ELG1; HEK293T ELG1-luciferase reporter, luminescence, 16 h; DNA damage induced by 5-fluorouridine; Potency, µM (doses to about 46.1 µM), inactives show at the highest dose activity change, negative = inhibition, actives largely listed as inhibitors; 330,000 tested, 2.3% active; AID 504467, 2011; further: on the % scale 0 is the no-effect control and ±100 the full control effect; nearly all actives have a fitted effect of over 55% in size
#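 DMSO vehicle served as the neutral condition. Each well held 2,000 cells given 5-fluorouridine plus compound; after 16 hr at 37 °C/5% CO2, ONE-Glo was added and luciferase measured 30 min later.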
# NPC1 prom act – qHTS Assay for NPC1 Promoter Activators; Huh7 NPC1 promoter luciferase reporter, 24 h; Potency, µM (series often up to 9.22 µM), for inactives: at the top dose activation, most hits filed as activators; 320,000 tested, 2.4% active; AID 485313, 2010; further: % of control where 0% means no effect; nearly all actives have a fitted effect of over 60% in size
#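 Stably transfected Huh7 (NPC1 promoter→luciferase), 1500 cells/well in Opti-MEM + 10% FBS, 2 h settle, then compound 24 h at 37 °C. Luminescence after 10 min with Amplite reagent.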
# Rab9 promoter act – qHTS Assay for Rab9 Promoter Activators; Huh7 Rab9 promoter-luciferase reporter, luminescence, 24 h; Potency, µM (series often up to 9.22 µM), inactives show top-dose activation, negative = inhibition, most hits filed as activators; 320,000 tested, 2.8% active; further: % of control where 0% means no effect; nearly all actives have a fitted effect of over 60% in size
#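 Measured in stably transfected Huh7 cells bearing a Rab9 promoter–luciferase construct: 24 h compound treatment at 37 °C, followed by luminescence detection.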
# Active calls of the source: *; ? = inconclusive; · = no result given. The call rests on the fitted dose curve; in most records, active means well fitted curve in the direction sought with a large enough effect; inconclusive means small, poorly fitted or top-dose-only effect, or another doubt; inactive means no such curve, though single readings can be large; an effect the other way counts as inactive or inconclusive. Potency means the concentration at half of the fitted maximal effect.
SMILES,FLuc modulator,ELG1 genotox,SMN2 splice up,ELG1 repair inh,NPC1 prom act,Rab9 promoter act
Fc1ccc(Nc2ccc(-c3ccc(F)cc3)nn2)cc1,5.4µM*,12%,·,?,?,3.2µM*
CCc1ccc2nc(N3CCN(C(=O)C4CC4)CC3)sc2c1,15µM*,·,·,·,·,·
Cc1ccc2nc(NC(=O)c3ccc4c(c3)OCO4)sc2c1,0.95µM*,14%,11µM*,?,1.6µM*,1.1µM*
Brc1ccc(-c2csc(N3CCOCC3)n2)cc1,8.5µM*,-14%,·,?,?,4µM*
C/C(=N\NC(=O)c1cc(C(C)C)[nH]n1)c1ccncc1,?,9%,·,?,?,?
COc1ccc(-c2cc(C(=O)Nc3sc4c(c3C#N)CCCC4)c3ccccc3n2)cc1,15µM*,-2%,-16%,?,-1%,0%
COc1ccc(/C=C2\SC(=S)N(CC(=O)OCC(=O)Nc3ccc([N+](=O)[O-])cc3OC)C2=O)cc1,24µM*,3%,5%,3%,5%,13%
COc1ccc2nc(NS(=O)(=O)c3ccc(C)cc3)c(Nc3cc(Cl)ccc3OC)nc2c1,?,·,-7%,·,·,·
COc1ccc(-n2c(N)c(C(=O)NCC3CCCO3)c3nc4ccccc4nc32)c(OC)c1 (centres undefined),4%,-4%,1%,-20%,-15%,1%
O=C(N/N=C/c1c[nH]c2ccccc12)c1ccc2c(c1)OCCO2,0.95µM*,?,·,?,?,?
COc1ccc(C(CC(=O)Nc2ccc(Cl)cc2F)NC(=O)C(F)(F)F)cc1 (centres undefined),-1%,-1%,-11%,8%,0%,0%
Cc1ccc(SCc2ccc(C(=O)Nc3ccccc3C(=O)NC(C)C)cc2)cc1,3%,10%,·,9%,2%,-1%
CC(=O)N1CCN(c2ccc(NC(=O)c3ccc([N+](=O)[O-])o3)cc2Cl)CC1,-15%,-11%,·,18µM*,0%,14%
O=C(CC1C(=O)N(c2ccccc2)C(=O)N1C1CCCCC1)Nc1ccccc1 (centres undefined),-5%,0%,28%,15%,5%,-7%
O=C(N/N=C/c1ccc(-c2ccc(Cl)c(C(=O)O)c2)o1)c1cc2c(ccc3ccccc32)o1,21µM*,5%,·,5%,13%,1%
Cc1nnc(NCCN2CCOCC2)[nH]c1=O,1%,-1%,?,10%,-2%,-2%
Cc1c(C(=O)Nc2ccc3c(c2)OCCO3)sc2nc(-c3ccccc3)cn12,-17%,-11%,-117%,13µM*,-7%,-9%
Cn1nnnc1SCc1ccc(CSc2nnnn2C)cc1,2%,-2%,-15%,-6%,-3%,-3%
Cc1ccc(NC(=O)C(=O)NCCCN2CCCC2=O)cc1,12µM*,2.1µM*,·,?,2.2µM*,1.4µM*
On1c(-c2ccccc2Cl)nc2ncccc21,3%,0%,·,-2%,-2%,-2%
Cc1cc(C)nc(SCC(=O)Nc2ccc3c(c2)OCO3)n1,1%,-1%,·,-6%,0%,-3%
Cc1cc(C)n(-c2nc(SCC(=O)O)c3c4c(sc3n2)CCCC4)n1,?,0%,·,-23%,0%,-1%
CCCCCCOC(=O)C(C#N)c1nc2ccccc2nc1N1CCOCC1 (centres undefined),-11%,-5%,-19%,?,8%,-2%
Cc1cc(C(=O)COC(=O)c2cc(O)c3ccccc3c2O)c(C)n1CC1CCCO1 (centres undefined),19µM*,2%,1%,0%,8%,13%

# Source: PubChem
